Results published in PubChem BioAssay (EPA / NIEHS).
Records with an inconclusive call do not appear. The source made the active and inactive calls. Rule for the calls, unless noted: active = hit-call score of the fitted dose curve at least 0.9, where 1 is the maximum; inconclusive = response in the unintended direction; inactive = score below 0.9.

Target: human Peroxisome Proliferator-activated Receptor delta (PPARd), PPARD (gene 5467) (UniProt Q03181)
Test: ATG_PPARd_TRANS: Attagene TRANS-FACTORIAL HepG2 Assay for human Peroxisome Proliferator-activated Receptor delta (PPARd) (AID 2283002)
Conditions: not given
In short: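 Multiplexed trans-activation format: HepG2 liver cells expressing exogenous NR-Gal4 chimeras and GAL4-UAS reporters were exposed for 24 h. Reporter mRNA was detected by RT-PCR with capillary electrophoresis fluorescence; activity fitted as gain of signal relative to DMSO.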

human Peroxisome Proliferator-activated Receptor delta (PPARd), PPARD (gene 5467), sequence (Q03181 whole entry, looked up): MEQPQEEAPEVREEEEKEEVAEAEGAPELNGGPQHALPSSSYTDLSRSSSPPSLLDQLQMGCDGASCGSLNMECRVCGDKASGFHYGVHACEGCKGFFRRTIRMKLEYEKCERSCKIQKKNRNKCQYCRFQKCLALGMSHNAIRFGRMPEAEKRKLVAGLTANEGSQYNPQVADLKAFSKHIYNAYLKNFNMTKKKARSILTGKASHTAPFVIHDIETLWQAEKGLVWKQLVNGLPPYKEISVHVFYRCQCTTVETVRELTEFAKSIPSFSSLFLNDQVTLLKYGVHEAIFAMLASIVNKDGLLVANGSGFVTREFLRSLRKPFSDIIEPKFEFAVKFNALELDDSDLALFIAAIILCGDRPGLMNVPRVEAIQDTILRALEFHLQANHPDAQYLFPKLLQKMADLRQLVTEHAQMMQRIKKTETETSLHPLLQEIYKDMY

Structure (SMILES)	outcome
COc1ccc(C=O)cc1	inactive
Nc1ccc(N=Nc2ccc(-c3ccc(N=Nc4c(S(=O)(=O)O)cc5cc(S(=O)(=O)O)c(N=Nc6ccccc6)c(O)c5c4N)cc3)cc2)c(N)c1	inactive
O=C(Cc1ccccc1)c1ccccc1	inactive
COC(=O)c1sccc1S(=O)(=O)NC(=O)Nc1nc(C)nc(OC)n1	inactive
C[C@H]1O[C@@H](O[C@H]2[C@@H](O)C[C@H](O[C@H]3[C@@H](O)C[C@H](O[C@H]4CC[C@@]5(C)[C@H](CC[C@@H]6[C@@H]5CC[C@]5(C)[C@@H](C7=CC(=O)OC7)CC[C@]65O)C4)O[C@@H]3C)O[C@@H]2C)C[C@H](O)[C@@H]1O	inactive
COP(=O)(OC)O/C(=C\Cl)c1cc(Cl)c(Cl)cc1Cl	inactive
O=[N+]([O-])c1c(Cl)c(Cl)cc(Cl)c1Cl	inactive
CN(CCCC(=O)c1cccnc1)N=O	inactive
c1ccc(N=NNc2ccccc2)cc1	inactive
CCCCCCCCSC(=O)Oc1cc(Cl)nnc1-c1ccccc1	inactive
c1cc[c]([Hg][c]2ccccc2)cc1	inactive
Clc1nc(Cl)nc(Cl)n1	inactive
COS(=O)(=O)c1ccc(C)cc1	inactive
C[C@H]1CCCC(=O)CCC/C=C/c2cc(O)cc(O)c2C(=O)O1	inactive
CCc1ccccc1C	inactive
ClCc1ccccn1	inactive
N#CN=C(N)N	inactive
COc1ccccc1OC	inactive
CCC(=O)c1ccccc1	inactive
CCC(C)c1cccc(C(C)CC)c1O (configuration not stated)	inactive

Read-out: Intercellular Adhesion Molecule 1 (ICAM1), ICAM1 (gene 3383)
Test: BSK_3C_ICAM1: BioMAP Diversity Plus: 3C Assay for Intercellular Adhesion Molecule 1 (ICAM1) Biomarker Activity (AID 2283003; active = hit-call score of the fitted dose curve at least 0.9, where 1 is the maximum; inactive = score below 0.9)
Conditions: primary human endothelial cells (HUVEC); actives raise or lower the signal
In short: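 ELISA readout of ICAM1 in human umbilical vein endothelial cells in the 3C system, taken 24 h post-dose. Gain or loss of signal versus DMSO was fitted in both directions, with SRB total-protein staining run in parallel.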

Structure (SMILES)	outcome
COC(=O)c1sccc1S(=O)(=O)NC(=O)Nc1nc(C)nc(OC)n1	inactive
CCOP(=S)(OCC)SCCS(=O)(=O)CC	inactive
Cn1sc(Cl)cc1=O	inactive
CCSC(C)CC1CC(=O)C(C(CC)=NOC/C=C/Cl)=C(O)C1 (configuration not stated)	inactive
ClC1=C(Cl)[C@]2(Cl)[C@H]3[C@H]([C@H]4C=C[C@H]3C4)[C@@]1(Cl)C2(Cl)Cl	inactive
COC[C@H](C)N(C(=O)CCl)c1c(C)csc1C	inactive
O=[N+]([O-])c1ccc2c3c(cccc13)CC2	inactive

Target: human Retinoic Acid Receptor beta (RARb), RARB (gene 5915) (UniProt P10826)
Test: ATG_RARb_TRANS: Attagene TRANS-FACTORIAL HepG2 Assay for human Retinoic Acid Receptor beta (AID 2283004)
Conditions: not given
In short: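 Transient transfection of HepG2 with multiple reporter units → chemical dosing, 24 h → total RNA isolation → RT with oligo(dT) → reporter-specific PCR, 6-FAM primer extension, HpaI digest → capillary electrophoresis. Positive direction vs DMSO control.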

human Retinoic Acid Receptor beta (RARb), RARB (gene 5915), sequence (P10826 whole entry, looked up): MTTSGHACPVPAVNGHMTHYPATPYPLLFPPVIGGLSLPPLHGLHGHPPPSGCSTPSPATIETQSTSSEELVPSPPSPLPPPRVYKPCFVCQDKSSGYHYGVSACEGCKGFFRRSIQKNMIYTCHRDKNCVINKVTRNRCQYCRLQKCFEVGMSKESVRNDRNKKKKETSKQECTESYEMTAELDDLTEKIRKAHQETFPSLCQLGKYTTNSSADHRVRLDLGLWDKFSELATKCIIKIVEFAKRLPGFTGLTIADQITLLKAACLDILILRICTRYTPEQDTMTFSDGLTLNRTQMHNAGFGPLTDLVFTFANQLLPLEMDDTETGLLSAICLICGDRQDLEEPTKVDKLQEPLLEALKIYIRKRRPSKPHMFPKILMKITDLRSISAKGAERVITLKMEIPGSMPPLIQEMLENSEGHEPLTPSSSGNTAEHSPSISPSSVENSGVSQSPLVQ

Structure (SMILES)	outcome
O=C(Cc1ccccc1)c1ccccc1	inactive
O=C1C(Cl)=C(Cl)C(=O)c2ccccc21	inactive
O=[N+]([O-])c1c(Cl)c(Cl)cc(Cl)c1Cl	inactive
CNC(=O)O/N=C/C(C)(C)S(C)=O (configuration not stated)	inactive
O=C/C=C/c1ccccc1	inactive
COc1ccccc1OC	inactive
O=[N+]([O-])c1ccc2c3c(cccc13)CC2	inactive
CCC(C)c1cccc(C(C)CC)c1O (configuration not stated)	inactive

Target: Retinoic acid receptor alpha (Homo sapiens) (UniProt P10276)
Test: ATG_RARa_TRANS: Attagene TRANS-FACTORIAL HepG2 Assay for human Retinoic Acid Receptor alpha (RARa) (AID 2283005)
Conditions: not given
In short: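 HepG2 cells transiently transfected with multiple reporter units expressing chimeric RARα-GAL4 fusion, with GAL4-UAS-driven reporters. After 24 h compound exposure, reporter mRNA induction quantified by RT-PCR and capillary electrophoresis with fluorescent labeling; gain-of-signal fitted relative to DMSO control.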

Retinoic acid receptor alpha (Homo sapiens), sequence (P10276 whole entry, looked up): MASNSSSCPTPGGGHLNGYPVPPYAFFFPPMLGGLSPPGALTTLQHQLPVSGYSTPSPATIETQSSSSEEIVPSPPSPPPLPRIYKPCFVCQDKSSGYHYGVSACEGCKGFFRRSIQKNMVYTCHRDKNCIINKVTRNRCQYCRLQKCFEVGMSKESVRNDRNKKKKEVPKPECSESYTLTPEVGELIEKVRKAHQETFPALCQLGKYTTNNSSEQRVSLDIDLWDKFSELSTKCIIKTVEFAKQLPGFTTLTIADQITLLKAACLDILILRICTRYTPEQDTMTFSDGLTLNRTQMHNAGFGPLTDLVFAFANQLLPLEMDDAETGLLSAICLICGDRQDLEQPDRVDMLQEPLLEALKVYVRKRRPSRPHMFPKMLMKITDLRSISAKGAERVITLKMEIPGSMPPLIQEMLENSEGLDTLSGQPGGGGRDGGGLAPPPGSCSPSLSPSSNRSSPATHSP

Structure (SMILES)	outcome
Nc1ccc(N=Nc2ccc(-c3ccc(N=Nc4c(S(=O)(=O)O)cc5cc(S(=O)(=O)O)c(N=Nc6ccccc6)c(O)c5c4N)cc3)cc2)c(N)c1	inactive
O=C(Cc1ccccc1)c1ccccc1	inactive
O=C1C(Cl)=C(Cl)C(=O)c2ccccc21	inactive
O=[N+]([O-])c1c(Cl)c(Cl)cc(Cl)c1Cl	inactive
CCSC(C)CC1CC(=O)C(C(CC)=NOC/C=C/Cl)=C(O)C1 (configuration not stated)	inactive
O=C(Cl)c1ccc(Cl)cc1	inactive
O=[N+]([O-])c1ccc2c3c(cccc13)CC2	inactive
CCC(C)c1cccc(C(C)CC)c1O (configuration not stated)	inactive

Read-out: not listed separately
Test: BSK_3C_Proliferation: Cell Proliferation Assessment in the BioMAP Diversity Plus: 3C Assay (AID 2283006; active = hit-call score of the fitted dose curve at least 0.9, where 1 is the maximum; inactive = score below 0.9;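 for AC50: potency may reflect either rise or fall in cell number versus DMSO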)
Conditions: primary human endothelial cells (HUVEC)
In short: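 Proliferation as total protein: sulforhodamine B (0.1%) stain of TCA-fixed subconfluent human umbilical vein endothelial cells, absorbance 560 nm, 48 h after dosing. Activity fitted in both directions against DMSO baseline.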

Structure (SMILES)	outcome	AC50
COC(=O)c1sccc1S(=O)(=O)NC(=O)Nc1nc(C)nc(OC)n1	inactive	
CCOP(=S)(OCC)SCCS(=O)(=O)CC	inactive	
Cn1sc(Cl)cc1=O		13.7 µM (active)
CCSC(C)CC1CC(=O)C(C(CC)=NOC/C=C/Cl)=C(O)C1 (configuration not stated)	inactive	
ClC1=C(Cl)[C@]2(Cl)[C@H]3[C@H]([C@H]4C=C[C@H]3C4)[C@@]1(Cl)C2(Cl)Cl		20 µM (active)
COC[C@H](C)N(C(=O)CCl)c1c(C)csc1C	inactive	
O=[N+]([O-])c1ccc2c3c(cccc13)CC2	inactive	

Target: Peroxisome proliferator-activated receptor gamma (Homo sapiens) (UniProt P37231)
Test: ATG_PPARg_TRANS: Attagene TRANS-FACTORIAL HepG2 Assay for human Peroxisome Proliferator-activated Receptor-gamma (PPARg) (AID 2283007)
Conditions: not given
In short: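 After 24 h of chemical exposure, transfected HepG2 cells carrying PPARγ-Gal4 chimera reporter constructs are lysed for RNA. Reporter transcripts are measured by RT-PCR and capillary electrophoresis with fluorescent labelling, and gain of signal is fitted versus DMSO.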

Peroxisome proliferator-activated receptor gamma (Homo sapiens), sequence (P37231 whole entry, looked up): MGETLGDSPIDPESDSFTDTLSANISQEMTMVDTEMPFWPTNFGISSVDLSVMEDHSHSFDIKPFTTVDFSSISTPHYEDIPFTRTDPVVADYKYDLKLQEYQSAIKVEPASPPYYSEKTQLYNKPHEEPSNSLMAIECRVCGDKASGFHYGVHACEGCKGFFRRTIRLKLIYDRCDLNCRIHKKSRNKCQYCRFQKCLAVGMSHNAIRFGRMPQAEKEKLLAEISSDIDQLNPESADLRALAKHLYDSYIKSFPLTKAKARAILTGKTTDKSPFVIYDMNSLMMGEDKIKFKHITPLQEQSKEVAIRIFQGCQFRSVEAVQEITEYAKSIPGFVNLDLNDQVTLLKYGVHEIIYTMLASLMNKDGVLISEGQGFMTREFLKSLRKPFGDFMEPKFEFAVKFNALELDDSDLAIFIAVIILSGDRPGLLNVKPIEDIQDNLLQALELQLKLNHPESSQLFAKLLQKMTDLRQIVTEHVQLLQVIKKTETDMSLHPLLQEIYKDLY

Structure (SMILES)	outcome	AC50
COc1ccc(C=O)cc1	inactive	
O=C(c1ccccc1)C(Cl)Cl	inactive	
Nc1ccc(N=Nc2ccc(-c3ccc(N=Nc4c(S(=O)(=O)O)cc5cc(S(=O)(=O)O)c(N=Nc6ccccc6)c(O)c5c4N)cc3)cc2)c(N)c1	inactive	
O=C(CCl)CCl	inactive	
COc1ccc(C=O)cc1OC	inactive	
CCC[CH2][Sn]([CH2]CCC)([CH2]CCC)[O]C(=O)c1ccccc1		0.0116 µM (active)
C[C@H]1O[C@@H](O[C@H]2[C@@H](O)C[C@H](O[C@H]3[C@@H](O)C[C@H](O[C@H]4CC[C@@]5(C)[C@H](CC[C@@H]6[C@@H]5CC[C@]5(C)[C@@H](C7=CC(=O)OC7)CC[C@]65O)C4)O[C@@H]3C)O[C@@H]2C)C[C@H](O)[C@@H]1O	inactive	
O=C1C(Cl)=C(Cl)C(=O)c2ccccc21	inactive	
COP(=O)(OC)O/C(=C\Cl)c1cc(Cl)c(Cl)cc1Cl		10.8 µM (active)
O=[N+]([O-])c1c(Cl)c(Cl)cc(Cl)c1Cl		0.905 µM (active)
c1ccc(N=NNc2ccccc2)cc1		65.7 µM (active)
CC(=[OH+])/C=C(/C)[O-].CC(=[OH+])/C=C(/C)[O-].CC(=[OH+])/C=C(/C)[O-].[Fe]	inactive	
CCOP(=S)(OCC)SCCS(=O)(=O)CC	inactive	
Cn1sc(Cl)cc1=O	inactive	
CCCCCCCCSC(=O)Oc1cc(Cl)nnc1-c1ccccc1		24.3 µM (active)
CNC(=O)O/N=C/C(C)(C)S(C)=O (configuration not stated)		41.1 µM (active)

Structure (SMILES)	outcome	AC50
c1cc[c]([Hg][c]2ccccc2)cc1		25.2 µM (active)
O=C/C=C/c1ccccc1		28.7 µM (active)
Clc1nc(Cl)nc(Cl)n1	inactive	
COS(=O)(=O)c1ccc(C)cc1	inactive	
CCSC(C)CC1CC(=O)C(C(CC)=NOC/C=C/Cl)=C(O)C1 (configuration not stated)		35.3 µM (active)
C[C@H]1CCCC(=O)CCC/C=C/c2cc(O)cc(O)c2C(=O)O1	inactive	
CCc1ccccc1C	inactive	
ClCc1ccccn1	inactive	
ClC1=C(Cl)[C@]2(Cl)[C@H]3[C@H]([C@H]4C=C[C@H]3C4)[C@@]1(Cl)C2(Cl)Cl		64 µM (active)
O=C(Cl)c1ccc(Cl)cc1	inactive	
COc1ccccc1OC	inactive	
COC[C@H](C)N(C(=O)CCl)c1c(C)csc1C	inactive	
CCC(=O)c1ccccc1	inactive	
C=CC#N	inactive	
O=[N+]([O-])c1ccc2c3c(cccc13)CC2		22.7 µM (active)
CCC(C)c1cccc(C(C)CC)c1O (configuration not stated)	inactive	
